# Test results from the OligoGym collection.
# Molecular target: AACS
# Assay: pooled miR-30 sensor sort-seq; sequence = guide strand
# Details: shRNA
# Also: reference of the scale not given here.
row,Sequence,sensor-assay potency score (higher = more potent)
1,TTTTCTGCATAGTTGAGCCGAC,-0.296
2,TACAGATCCAGGGTCTCGGGGT,-0.361
3,TTGGAATCTTTGAAAGGTCTAT,0.0735
4,TCTGTCATTCTCTTTGTGCCGC,0.211
5,TTACAGTGCACACGGGTGCGGC,-0.808
6,TTTCGATGTGTCCACAACCTCA,-1.33
7,TTGATTCTGCAGTAGTCGCCAT,0.104
8,TGATTCTGCAGTAGTCGCCATG,-0.951
9,TTGAGGGTGCCGTCACTCCGGC,-1.01
10,TAGGCCTTTAACCACCTGCTGC,-1.19
11,TTTGACGGCAACTTCCACTTTC,-0.286
12,TAGCACAGGAGGATGTCACTGC,0.828

# Molecular target: AADACL2
# Assay: as above
# Details: shRNA
row,Sequence,sensor-assay potency score (higher = more potent)
1,TTGTAACATACATAAGTCCATC,-1.14
2,TTTTGTAAGAATTTTTTCCAAA,-1.07
3,TAACATACATAAGTCCATCATC,-1.34
4,TTCAGCATCATTCTGCACCTGT,0.443
5,TACAACAACAGCATCAAGCGTG,-0.148
6,TAACTGAGAATCATTGGCCAAC,-1.39
7,TTTTTGGCAAGTACAATCGTAC,-0.474
8,TATCTCTTATCCTAAGACCTAG,-0.412
9,TAAATGTACAAGTTTTAGCGAT,-0.754
10,TAAACAGATGTCTTGACTCCAG,-0.578
11,TTGGCAAGTACAATCGTACTGG,0.407
12,TTTTATTTCAGCATCATTCTGC,0.839

# Molecular target: AADACL3
# Assay: as above
# Details: shRNA
row,Sequence,sensor-assay potency score (higher = more potent)
1,TAGCAGATGAAACTCCAGGTGA,-0.205
2,TTACTTCCAAGTAAGCAGCTTC,0.308
3,TACAACAGTGAATTGTCCCGGA,0.727
4,TTTTCTTGTACAACAGTGAATT,-1.64
5,TTCATGATGACCTCTTGCCAGG,-1.37
6,TTGTTGACAAACCACTGCGGCT,-1.56
7,ATCCGTGACCACAACATCGGGA,0.0942
8,TAGATCAGGATCTGAGCCCGGA,0.297
9,TATGCTTAGGTAACTTGCGGTA,-0.306
10,TTATGCTTAGGTAACTTGCGGT,0.0464
11,TATGTCATCTTCTGCAATCAGG,-1.03
12,TTTCATGATGACCTCTTGCCAG,-1.07

# Molecular target: AATK
# Assay: as above
# Details: shRNA
row,Sequence,sensor-assay potency score (higher = more potent)
1,TTGCCTTCTGATCTCAGCGGAA,-0.981
2,TCGGTAGGGATTCTTCTCGTTG,-0.77
3,TTGATGGCAGACACCTCGCCAC,-0.828
